According to PubChem BioAssay AID1159580 (chemical genetic matrix, 2015):
Several values for one entry are separate records, joined by “and”; a condition that tells them apart may be missing. Equal values may be shown once. Hit rate of the full screen: of about 5,500 compounds, about 2,000 (36%) were called active. Another 18% or so got no clear call; they are omitted. No stated cut-off is given here; in the data, active means normalized growth mostly below about 0.91 (no sharp cut-off); inconclusive means no clear call, values can overlap the other calls; inactive means mostly above about 0.92. The list shows a part of the results.

Test: chemical genetic growth profiling, strain panel (AID 1159580);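 further: tested at 20 µM; growth read once vehicle control cultures reached saturation at 30 °C; 1 = growth at the plate median or of vehicle wells; lower values mean less growth of the strain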
Conditions: S. cerevisiae deletion strains, growth OD

Measured: normalized growth

CN1C(CC(=O)c2ccccc2)CCCC1CC(O)c1ccccc1 (configuration not stated)
inactive: locus YAL013W, strain DEP1, hits give low values 1.01 | locus YAL021C, strain ccr4, hits give low values 0.974 | locus YAL026C, strain drs2, hits give low values 0.976 | locus YAL030W, strain snc1, hits give low values 0.977 | locus YBL061C, strain skt5, hits give low values 0.976 | locus YBR009C, strain hhf1, hits give low values 0.972 | locus YBR021W, strain FUR4, hits give low values 1.02 | locus YBR023C, strain chs3, hits give low values 0.977 | locus YBR171W, strain sec66, hits give low values 0.989 | locus YBR229C, strain ROT2, hits give low values 1.01 | locus YBR231C, strain swc5, hits give low values 0.978 | locus YBR279W, strain paf1, hits give low values 0.984 | locus YCL011C, strain gbp2, hits give low values 0.966 | locus YCL016C, strain dcc1, hits give low values 0.978 | locus YCL029C, strain bik1, hits give low values 0.968 | locus YCL061C, strain MRC1, hits give low values 0.993 | locus YCL069W, strain vba3, hits give low values 0.982 | locus YCR088W, strain abp1, hits give low values 0.984 | locus YDL005C, strain med2, hits give low values 0.98 | locus YDL035C, strain GPR1, hits give low values 1.01 | locus YDL040C, strain nat1, hits give low values 0.976 | locus YDL074C, strain BRE1, hits give low values 1.01 | locus YDL101C, strain DUN1, hits give low values 1.01 | locus YDL134C, strain PPH21, hits give low values 1.01 | locus YDL185W, strain tfp1, hits give low values 0.992 | locus YDL192W, strain arf1, hits give low values 0.991 | locus YDR001C, strain nth1, hits give low values 0.979 | locus YDR069C, strain doa4, hits give low values 0.999 | locus YDR101C, strain arx1, hits give low values 0.97 | locus YDR137W, strain rgp1, hits give low values 0.918 | locus YDR150W, strain NUM1, hits give low values 1.02 | locus YDR159W, strain sac3, hits give low values 0.959 | locus YDR162C, strain NBP2, hits give low values 1.01 | locus YDR195W, strain ref2 0.928 | locus YDR297W, strain sur2, hits give low values 0.98 | locus YDR318W, strain mcm21, hits give low values 0.994 | locus YDR334W, strain swr1, hits give low values 0.975 | locus YDR335W, strain msn5, hits give low values 0.986 | locus YDR388W, hits give low values 0.975 | locus YDR392W, strain spt3, hits give low values 0.934 | locus YDR502C, strain sam2, hits give low values 0.98 | locus YEL003W, strain gim4, hits give low values 0.991 | locus YEL037C, strain rad23, hits give low values 0.984 | locus YEL061C, strain CIN8 (second series), hits give low values 0.966 | locus YEL061C, strain CIN8, hits give low values 1.01 | locus YER015W, strain faa2, hits give low values 0.989 | locus YER016W, strain bim1, hits give low values 0.98 | locus YER110C, hits give low values 0.981 | locus YER111C, strain swi4, hits give low values 0.98 | locus YER155C, strain BEM2 (second series), hits give low values 0.982 | locus YER155C, strain BEM2, hits give low values 1.01 | locus YER167W, strain BCK2, hits give low values 1.02 | locus YFR010W, strain ubp6, hits give low values 0.967 | locus YGL078C, strain dbp3, hits give low values 0.977 | locus YGL086W, strain mad1, hits give low values 0.997 | locus YGL167C, strain pmr1, hits give low values 0.963 | locus YGL173C, strain kem1, hits give low values 0.982 | locus YGL227W, strain vid30, hits give low values 0.962 | locus YGL240W, strain doc1, hits give low values 0.981 | locus YGL248W, strain PDE1, hits give low values 1.02 | locus YGL253W, strain hxk2, hits give low values 0.991 | locus YGR078C, strain PAC10, hits give low values 0.996 | locus YGR135W, strain pre9, hits give low values 0.968 | locus YGR229C, strain SMI1, hits give low values 0.967 | locus YGR252W, strain gcn5, hits give low values 1 | locus YHR013C, strain ard1, hits give low values 0.952 | locus YHR027C, strain rpn1, hits give low values 0.973 | locus YHR030C, strain SLT2, hits give low values 1.01 and 0.976 | locus YHR079C, strain IRE1 (second series), hits give low values 0.985 | locus YHR079C, strain IRE1, hits give low values 0.983 | locus YHR094C, strain hxt1, hits give low values 0.988 | locus YHR129C, strain ARP1, hits give low values 1.01 | locus YHR142W, strain chs7, hits give low values 0.999 | locus YHR200W, strain rpn10, hits give low values 0.989 | locus YIL066C, strain RNR3, hits give low values 1.01 | locus YIL073C, strain SPO22, hits give low values 1.02 | locus YIL125W, strain kgd1, hits give low values 1 | locus YIR030C, strain dcg1, hits give low values 0.993 | locus YJL092W, strain hpr5, hits give low values 0.982 | locus YJL095W, strain BCK1 (second series), hits give low values 0.979 | locus YJL095W, strain BCK1, hits give low values 0.975 and 0.978 | locus YJL115W, strain asf1, hits give low values 0.978 | locus YJL129C, strain trk1, hits give low values 0.974 | locus YJL134W, strain LCB3, hits give low values 1.01 | locus YJL154C, strain vps35, hits give low values 0.97 | locus YJL164C, strain tpk1, hits give low values 0.996 | locus YJL166W, strain qcr8, hits give low values 0.984 | locus YJL168C, strain set2, hits give low values 0.99 | locus YJL187C, strain SWE1 (second series), hits give low values 0.996 | locus YJL187C, strain SWE1, hits give low values 0.975 | locus YJR043C, strain POL32, hits give low values 1 | locus YJR066W, strain TOR1, hits give low values 0.935
